Laboratory results published in ChEMBL document CHEMBL3988442, “University of Dundee, Small-Polar-MMV Screening Library” (2021).
For some assays here: Results with a measured potency or affinity are listed apart.

How the values were obtained:
Set-up in all cases: scale not given: direction of the effect not stated beside the values
[1] = molecular target: Protein translocase subunit SecA (Escherichia coli (strain K12)) (UniProt P10408); test: Assay to Identify E. coli SecA ATPase Inhibitors; format: functional; settings: 30 µM
[2] = molecular target: T1, Ubiquitin-activating enzyme e1, putative (Leishmania donovani (strain BPK282A1)) (UniProt E9BSI1); test: Leishmania donovani Ubiquitin Activating Enzyme (LdE1); format: functional; settings: 30 µM
T1 sequence (whole entry): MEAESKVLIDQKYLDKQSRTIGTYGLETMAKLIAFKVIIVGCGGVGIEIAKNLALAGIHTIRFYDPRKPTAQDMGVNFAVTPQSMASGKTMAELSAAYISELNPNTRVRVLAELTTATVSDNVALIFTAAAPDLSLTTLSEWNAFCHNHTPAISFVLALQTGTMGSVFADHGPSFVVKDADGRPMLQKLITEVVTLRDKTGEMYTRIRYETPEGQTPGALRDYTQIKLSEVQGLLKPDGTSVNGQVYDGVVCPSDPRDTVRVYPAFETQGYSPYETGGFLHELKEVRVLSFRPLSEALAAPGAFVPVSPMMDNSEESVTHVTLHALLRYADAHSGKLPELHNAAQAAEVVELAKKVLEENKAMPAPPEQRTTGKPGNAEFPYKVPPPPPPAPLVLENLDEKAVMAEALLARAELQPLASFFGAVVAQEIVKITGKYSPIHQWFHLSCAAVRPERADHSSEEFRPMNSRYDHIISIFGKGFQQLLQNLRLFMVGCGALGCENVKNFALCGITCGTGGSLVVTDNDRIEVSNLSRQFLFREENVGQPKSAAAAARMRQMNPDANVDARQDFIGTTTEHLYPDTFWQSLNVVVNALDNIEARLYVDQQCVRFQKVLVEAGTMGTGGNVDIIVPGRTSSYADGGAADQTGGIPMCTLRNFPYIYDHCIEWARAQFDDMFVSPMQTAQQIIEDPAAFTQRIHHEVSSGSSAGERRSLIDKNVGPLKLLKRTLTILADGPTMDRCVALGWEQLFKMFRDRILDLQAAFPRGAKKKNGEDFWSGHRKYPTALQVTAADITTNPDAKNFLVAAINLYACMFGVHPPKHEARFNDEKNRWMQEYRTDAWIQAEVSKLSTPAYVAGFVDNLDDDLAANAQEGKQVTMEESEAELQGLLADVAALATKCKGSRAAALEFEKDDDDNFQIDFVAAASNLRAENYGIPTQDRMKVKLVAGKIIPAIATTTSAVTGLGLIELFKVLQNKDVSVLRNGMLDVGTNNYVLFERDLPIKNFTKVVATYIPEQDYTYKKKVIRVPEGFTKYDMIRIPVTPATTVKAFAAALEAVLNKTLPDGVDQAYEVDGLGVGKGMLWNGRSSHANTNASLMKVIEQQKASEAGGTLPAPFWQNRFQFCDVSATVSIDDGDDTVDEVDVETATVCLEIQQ

[3] = molecular target: AMP-activated protein kinase, AMPK (Homo sapiens) (UniProt P54646+O43741+P54619+Q9UGJ0+Q9Y478+Q13131+Q9UGI9); test: AMP-dependent Kinase enzyme assay. An in vitro enzyme assay that detects ADP turnover that is directly proportional to AMPK activity. This uses naive AMPK that is activated during the assay with MK-8722; format: functional; settings: 30 µM
[4] = molecular target: Sialic acid-binding Ig-like lectin 9 (Homo sapiens) (UniProt Q9Y336); test: Hs-Siglec9 ALPHAscreen SOP 20170721; settings: 10 µM
Trypanosoma cruzi = test: Trypanosoma cruzi phosphomannomutase and mannose-1-phosphate guanylyltransferase assay; format: functional; settings: 10 µM
[5] = molecular target: T2, Arginase-2, mitochondrial (Homo sapiens) (UniProt P78540); test: in vitro enzyme assay to detect the production of urea directly proportional to the activity of Arginase II; format: functional; settings: 33.3 µM; further: in the data most compounds retested in dose-response had high values
T2 sequence (whole entry): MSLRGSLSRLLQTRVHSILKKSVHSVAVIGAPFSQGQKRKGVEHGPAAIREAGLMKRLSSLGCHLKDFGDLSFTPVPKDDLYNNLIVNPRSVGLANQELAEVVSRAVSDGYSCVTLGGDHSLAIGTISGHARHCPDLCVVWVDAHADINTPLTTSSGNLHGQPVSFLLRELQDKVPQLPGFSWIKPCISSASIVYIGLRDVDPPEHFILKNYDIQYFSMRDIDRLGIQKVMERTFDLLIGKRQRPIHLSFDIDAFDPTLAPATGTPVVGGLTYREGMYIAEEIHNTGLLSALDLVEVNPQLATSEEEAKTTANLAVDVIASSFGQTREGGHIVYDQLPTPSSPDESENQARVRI

[6] = molecular target: T3, Proteasome subunit beta (Trypanosoma cruzi) (UniProt O96673); test: Trypanosoma cruzi proteasome chymotrypsin-like activity (TcProtChymo) assay.; further: in the data most compounds retested in dose-response had high values; format: functional; settings: 9.37 µM
T3 sequence (whole entry): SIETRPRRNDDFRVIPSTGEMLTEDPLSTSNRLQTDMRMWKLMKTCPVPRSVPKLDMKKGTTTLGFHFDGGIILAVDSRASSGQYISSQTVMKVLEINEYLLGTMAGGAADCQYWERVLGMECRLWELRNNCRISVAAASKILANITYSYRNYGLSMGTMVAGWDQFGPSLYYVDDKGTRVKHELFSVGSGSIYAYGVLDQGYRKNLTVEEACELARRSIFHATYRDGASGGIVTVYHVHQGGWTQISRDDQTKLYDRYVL

Homo sapiens = species: Homo sapiens; test: To identify inhibition of the IFN signalling (Jak-Stat) pathway via expression of an eGFP reporter gene under the control of an IFN-stimulated response element (ISRE) containing MxA promoter.; format: functional; settings: 30 µM
[7] = molecular target: T4, Tyrosyl-tRNA synthetase, putative (Trypanosoma cruzi (strain CL Brener)) (UniProt Q4DSP6); test: Trypanosoma cruzi tyrosyl tRNA synthetase (TcYRS) _High Tyrosine SOP; format: functional; settings: 30 µM; further: in the data most compounds retested in dose-response had high values
T4 sequence (whole entry): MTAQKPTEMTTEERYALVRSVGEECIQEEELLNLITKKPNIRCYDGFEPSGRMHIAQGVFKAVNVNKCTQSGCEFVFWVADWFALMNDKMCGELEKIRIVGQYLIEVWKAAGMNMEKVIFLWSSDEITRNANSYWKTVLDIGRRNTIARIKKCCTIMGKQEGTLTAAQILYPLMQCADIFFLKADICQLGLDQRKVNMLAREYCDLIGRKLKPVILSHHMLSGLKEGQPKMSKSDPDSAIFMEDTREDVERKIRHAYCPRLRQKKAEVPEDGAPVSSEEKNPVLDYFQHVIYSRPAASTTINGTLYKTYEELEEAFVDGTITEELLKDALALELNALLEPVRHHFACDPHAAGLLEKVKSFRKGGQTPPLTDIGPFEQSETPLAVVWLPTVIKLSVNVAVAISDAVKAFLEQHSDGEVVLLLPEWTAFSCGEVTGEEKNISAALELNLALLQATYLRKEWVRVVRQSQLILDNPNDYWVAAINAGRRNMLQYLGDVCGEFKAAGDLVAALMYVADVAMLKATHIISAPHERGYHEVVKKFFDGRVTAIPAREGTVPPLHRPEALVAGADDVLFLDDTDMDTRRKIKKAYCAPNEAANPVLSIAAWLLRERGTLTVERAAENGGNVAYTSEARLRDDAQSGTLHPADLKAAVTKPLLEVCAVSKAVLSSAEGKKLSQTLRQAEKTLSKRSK

[8] = molecular target: T4, Tyrosyl-tRNA synthetase, putative (Trypanosoma cruzi (strain CL Brener)); test: Trypanosoma cruzi tyrosyl tRNA synthetase (TcYRS) SOP; format: functional; settings: 30 µM
[9] = molecular target: Chromo domain-containing protein 1 (Saccharomyces cerevisiae (strain ATCC 204508 / S288c) (Baker's yeast)) (UniProt P32657); test: ScCHD-1 Enzyme Inhibition Assay; format: functional; settings: 30 µM; further: in the data most compounds retested in dose-response had high values
Chain of Chromo domain-containing protein 1 (Saccharomyces cerevisiae (strain ATCC 204508 / S288c) (Baker's yeast)) (P32657 whole entry, the tested form may be a part): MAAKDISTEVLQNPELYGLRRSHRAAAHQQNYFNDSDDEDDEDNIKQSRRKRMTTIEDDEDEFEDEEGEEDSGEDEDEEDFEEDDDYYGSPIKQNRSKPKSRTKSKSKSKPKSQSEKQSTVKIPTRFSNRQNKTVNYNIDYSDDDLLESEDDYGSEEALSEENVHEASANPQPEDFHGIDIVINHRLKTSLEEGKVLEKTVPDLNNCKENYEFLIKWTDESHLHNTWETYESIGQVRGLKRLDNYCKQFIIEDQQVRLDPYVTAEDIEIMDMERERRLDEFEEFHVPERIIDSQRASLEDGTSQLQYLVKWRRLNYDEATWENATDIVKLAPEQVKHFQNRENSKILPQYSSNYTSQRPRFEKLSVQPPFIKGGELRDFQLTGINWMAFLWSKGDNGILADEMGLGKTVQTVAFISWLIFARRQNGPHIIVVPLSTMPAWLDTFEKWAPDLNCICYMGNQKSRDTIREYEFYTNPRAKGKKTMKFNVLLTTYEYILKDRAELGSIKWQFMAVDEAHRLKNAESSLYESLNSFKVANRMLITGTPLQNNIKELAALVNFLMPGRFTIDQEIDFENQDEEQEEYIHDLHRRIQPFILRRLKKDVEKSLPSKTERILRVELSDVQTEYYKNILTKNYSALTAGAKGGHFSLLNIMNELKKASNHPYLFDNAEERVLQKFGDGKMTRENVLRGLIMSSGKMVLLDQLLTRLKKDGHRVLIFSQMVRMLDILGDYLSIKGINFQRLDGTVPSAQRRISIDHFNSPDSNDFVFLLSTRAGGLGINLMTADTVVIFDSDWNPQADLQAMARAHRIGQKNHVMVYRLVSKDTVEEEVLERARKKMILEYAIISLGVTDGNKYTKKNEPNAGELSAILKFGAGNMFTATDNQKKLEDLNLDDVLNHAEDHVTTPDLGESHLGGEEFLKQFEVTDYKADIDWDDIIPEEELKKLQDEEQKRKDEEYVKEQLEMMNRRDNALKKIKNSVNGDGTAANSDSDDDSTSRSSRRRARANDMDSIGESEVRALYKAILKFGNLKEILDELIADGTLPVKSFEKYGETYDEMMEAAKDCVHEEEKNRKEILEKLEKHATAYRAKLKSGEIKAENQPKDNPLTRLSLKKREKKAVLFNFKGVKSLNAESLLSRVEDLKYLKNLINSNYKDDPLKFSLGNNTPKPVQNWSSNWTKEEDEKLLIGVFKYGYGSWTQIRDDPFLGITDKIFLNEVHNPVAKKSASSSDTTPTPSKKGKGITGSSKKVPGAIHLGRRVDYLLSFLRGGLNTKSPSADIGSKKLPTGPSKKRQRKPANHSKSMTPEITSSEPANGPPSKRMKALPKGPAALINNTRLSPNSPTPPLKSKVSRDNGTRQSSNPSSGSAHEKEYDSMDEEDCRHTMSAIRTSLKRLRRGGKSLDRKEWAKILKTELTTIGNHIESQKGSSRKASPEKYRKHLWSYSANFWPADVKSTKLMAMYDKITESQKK

Chain of Sialic acid-binding Ig-like lectin 9 (Homo sapiens) (Q9Y336 whole entry): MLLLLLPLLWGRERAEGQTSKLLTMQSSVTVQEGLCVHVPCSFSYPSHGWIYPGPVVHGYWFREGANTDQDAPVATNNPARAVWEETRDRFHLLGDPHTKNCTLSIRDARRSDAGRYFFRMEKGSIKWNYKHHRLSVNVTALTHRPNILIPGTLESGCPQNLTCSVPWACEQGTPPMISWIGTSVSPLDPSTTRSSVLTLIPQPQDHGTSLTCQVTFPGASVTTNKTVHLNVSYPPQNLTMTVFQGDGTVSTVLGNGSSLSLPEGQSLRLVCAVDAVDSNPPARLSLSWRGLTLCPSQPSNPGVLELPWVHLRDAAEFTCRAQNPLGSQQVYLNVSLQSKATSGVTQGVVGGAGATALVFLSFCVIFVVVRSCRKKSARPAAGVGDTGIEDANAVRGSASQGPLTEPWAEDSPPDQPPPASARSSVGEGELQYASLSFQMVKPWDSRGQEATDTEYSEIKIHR
Chain of Protein translocase subunit SecA (Escherichia coli (strain K12)) (P10408 whole entry): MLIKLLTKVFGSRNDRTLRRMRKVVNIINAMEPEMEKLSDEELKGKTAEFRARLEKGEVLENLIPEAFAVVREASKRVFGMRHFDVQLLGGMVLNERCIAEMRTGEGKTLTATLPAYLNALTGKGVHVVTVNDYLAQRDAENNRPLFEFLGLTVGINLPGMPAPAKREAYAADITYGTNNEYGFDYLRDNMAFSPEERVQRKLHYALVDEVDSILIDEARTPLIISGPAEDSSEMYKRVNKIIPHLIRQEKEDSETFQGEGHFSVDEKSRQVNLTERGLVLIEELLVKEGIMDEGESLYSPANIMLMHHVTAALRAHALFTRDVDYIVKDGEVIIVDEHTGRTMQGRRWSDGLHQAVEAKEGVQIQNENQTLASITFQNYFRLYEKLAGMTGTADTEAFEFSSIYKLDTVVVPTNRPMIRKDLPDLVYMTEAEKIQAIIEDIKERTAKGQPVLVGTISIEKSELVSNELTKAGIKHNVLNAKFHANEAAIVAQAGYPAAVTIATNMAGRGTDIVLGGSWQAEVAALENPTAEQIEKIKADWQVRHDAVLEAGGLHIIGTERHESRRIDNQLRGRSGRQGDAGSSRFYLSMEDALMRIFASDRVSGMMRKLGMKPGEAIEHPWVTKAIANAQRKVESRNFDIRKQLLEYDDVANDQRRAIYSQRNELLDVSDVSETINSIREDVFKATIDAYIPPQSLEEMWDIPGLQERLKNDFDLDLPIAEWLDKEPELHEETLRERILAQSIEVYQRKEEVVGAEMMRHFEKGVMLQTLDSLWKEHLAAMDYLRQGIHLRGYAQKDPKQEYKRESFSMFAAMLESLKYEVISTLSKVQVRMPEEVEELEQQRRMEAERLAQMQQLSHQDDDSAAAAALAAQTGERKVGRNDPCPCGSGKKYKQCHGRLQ

Row | Compound | Percent Effect [1] | Percent Effect [2] | Percent Effect [3] | Percent Effect [4] | Percent Effect (Trypanosoma cruzi) | Percent Effect [5] | Percent Effect [6] | Percent Effect (Homo sapiens) | Percent Effect [7] | Percent Effect [8] | Percent Effect [9]
1 | O=C(c1ccnnc1)N1C[C@@H](OCC2CCCC2)[C@H]2OCCC[C@H]21 | -7.56% | 8.11% | 0.254% | -1.77% | -1.95% | 3.33% | 11.8% | -12.9% | 12.9% | -8.54% | -5.93%
2 | CS(=O)(=O)N1CC[C@]2(C[C@@H](OCC3CCC3)CO2)C1 | -3.98% | 16.2% | -8.34% | 20.7% | 2.64% | 1.24% | 11.6% | -1.67% | 5.38% | 18.5% | -5.25%
3 | Cc1nc(C(C)C)sc1C(=O)NS(=O)(=O)c1ccc(C#N)cc1 | -1.22% | 8.11% | -3.43% | 18.3% | 5.99% | 9.52% | 11.9% | -9.57% | 4.76% | 9.76% | -5.85%
4 | CCc1c(C)nc2n(c1=O)CC(C(=O)Nc1nccs1)CS2 (configuration not stated) | -7.87% | 13% | -4.33% | -3.77% | 5.62% | 5.81% | 7.31% | 4.32% | 3.17% | 14.1% | -7.44%
5 | CN(Cc1nnc(C2CC2)n1C)C1CCN(Cc2ccon2)C1 (configuration not stated) | -1.9% | 21.6% | -11.6% | -5.53% | -2.17% | -10% | 12.6% | 7.46% | 5.42% | 11.1% | -7.81%
6 | Cc1cccc(CN(C)Cc2nc3c(cnn3C)c(=O)[nH]2)c1 | -3.57% | 21.1% | -0.412% | -12.2% | -5.51% | -5.04% | 3.3% | -2.73% | 8.37% | 23.5% | -7.57%
7 | CCOC1CCN(C(=O)c2c(Cl)c3ccccc3n2C)CC1 | -2.47% | 0% | -0.042% | 1.92% | -2.43% | 3.12% | 13.4% | -2.41% | -2.73% | 11.1% | -4.88%
8 | Cc1c(C)n(Cc2ccccn2)c2nc3c(c(N)c12)CCCC3 | -3.58% | -1.33% | 15.5% | 6.91% | -3.73% | -8.98% | 12.8% | -6.48% | 2.12% | 5.13% | -5.09%
9 | Cc1cc(C)c2nc(CN3CCOC(CCO)C3)cc(O)c2c1 (configuration not stated) | -2.9% | 2.7% | -1.47% | 5.2% | 0.965% | -2.38% | 10.3% | -6.99% | 4.76% | 14.6% | -1.34%
10 | Cc1nc(CNC(C)c2ccc(OCC(=O)NC3CC3)cc2)cs1 (configuration not stated) | -1.09% | 19% | -0.957% | -2.32% | -2.15% | -8.82% | 23.8% | 3.09% | 4.17% | -48.1% | -24.3%
11 | Cc1ccc(NC(=O)N(C)Cc2cnn(C)c2)cc1OCC(F)F | -9.52% | 2.7% | -18.9% | 28% | 12.4% | -11.2% | 6.67% | 11.9% | 3.45% | 23.5% | -16.1%
12 | COc1cccc(COCC(=O)N2CCCC(c3nncn3C)C2)c1 (configuration not stated) | -4.98% | 13.5% | -6.54% | 18.4% | 3.11% | -6.81% | 0.721% | 13.5% | 4.43% | 16.1% | -11.8%
13 | Cc1cc(C)n(C2CN(CC(O)COc3ccc(F)cc3)C2)n1 (configuration not stated) | -3.4% | -20.8% | 2.93% | 9.67% | -1.12% | 1.42% | -0.169% | -11.2% | 4.85% | -4.88% | -2.37%
14 | CC(c1ccc(Cl)cc1)N1CCN(CCNS(C)(=O)=O)CC1 (configuration not stated) | -4% | -2.7% | -2.79% | 66.6% | 3.28% | 0.952% | 10.7% | 4.77% | 4.76% | 19.5% | -8.23%
15 | CCc1nc(CN2CCOC(Cn3nc(C)nc3C)C2)no1 (configuration not stated) | -1.49% | 23.7% | 2.58% | -7.19% | -2.33% | 4.32% | 3.64% | 5.43% | 8.37% | 18.5% | -6.23%
16 | CCS(=O)(=O)N1C[C@H]2CN(Cc3cccnc3)C(=O)[C@H]2C1 | -1.39% | 2.7% | 0.503% | 1.84% | -6.25% | 0% | 10.9% | 19.2% | 4.95% | 6.1% | 1.54%
17 | CC(C)c1nc2n(n1)CC(NCc1nnc(-c3ccco3)o1)CC2 (configuration not stated) | -2.41% | 0% | -14.3% | -0.788% | 5.94% | 0.802% | -3.06% | -2.24% | 3.45% | 6.17% | -0.171%
18 | Cc1noc(C)c1CN1CC2(CCN(C(=O)c3c[nH]cn3)C2)CC1=O (configuration not stated) | -0.0681% | 13.3% | -2.8% | 13.2% | -3.48% | -49.3% | 17.8% | -2.42% | 2.08% | 17.5% | -4.57%
19 | O=c1nc(SCc2cccnc2)c2c(n1CCO)CCC2 | -1.99% | 13.7% | -3.57% | 7.9% | 0.588% | 5% | 15.8% | 16.7% | 6.45% | 15% | -7.2%
20 | O=C(NCc1ccc(F)cc1)N1CCC(C2OCCO2)CC1 | -3.74% | 7.89% | 6.23% | 6.03% | -1.66% | -8.28% | 12.4% | 13.8% | 6.38% | 13% | -4.56%
21 | Cc1nnc2n1CCN(Cc1csc(Cc3ccccc3)n1)C2 | -5.45% | 5.41% | -7.1% | 3.42% | 3.25% | 4.62% | 3.41% | 8.73% | 8.91% | 15.8% | -1.48%
22 | COc1ccccc1OCCN1CCCC(c2noc(C3CC3)n2)C1 (configuration not stated) | -3.76% | 0% | -2.32% | -0.399% | -2.24% | 3.12% | 5.41% | -3.11% | 2.73% | 6.17% | -4.48%
